# Shiga inhibitor: A qHTS for Small Molecule Inhibitors of Shiga Toxin | Vero cells, Shiga toxin protein synthesis inhibition reporter | inhibition, % at 38.7 µM | 290,000 tested, 9.2% active; in the data active means inhibition mostly above about 28%, no sharp cut-off; inactive means mostly below about 43%; further: 0% is about no effect
# Pf growth 48h: Primary qHTS for delayed death inhibitors of the malarial parasite plastid, 48 hour incubation | 310,000 tested, 5.9% active | P. falciparum luciferase growth in erythrocytes, 48 h | AID 504832, 2011 | Potency, µM (top dose mostly 28.7 µM), inactives show top-dose activity change, negative = inhibition, actives largely listed as inhibitors; further: potency means the concentration at half of the fitted maximal effect; on the % scale 0 is the no-effect control and ±100 the full control effect
#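 Growth was read as firefly luciferase luminescence after a 48 h, 37 C, 5% CO2 exposure of compounds to reporter-bearing P. falciparum cultures (0.1% parasitemia, 2% hematocrit final) in Albumax-supplemented RPMI 1640.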
# HCMV inh: qHTS Assay for inhibitors of the human cytomegalovirus (HCMV). HFF cells, HCMV-luciferase reporter, 72 h; hits give low values. activity change, negative = inhibition, % at 57.5 µM. 410,000 tested, 4.5% active; in the data active means activity change below about -60%; inconclusive means no clear call, values can overlap the other calls; inactive means above about -39%; further: on the % scale 0 is the no-effect control and ±100 the full control effect
#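 Cell-based, HFFs, 1000 cells/well, 16 h 37C; cpds in DMSO + HCMV-luc, MOI 1 PFU/cell; 72 h 37C; OneGlo luminescence after 5 min RT; norm. to buffer vs Salinomycin 10uM.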
# Cycloheximide cs: Cycloheximide Counterscreen for Small Molecule Inhibitors of Shiga Toxin; cell reporter, cycloheximide protein synthesis inhibition counterscreen; max response, %; 300,000 tested, 12% active; in the data active means max response mostly above about 13%, no sharp cut-off; inactive means mostly below about 14%; further: read at 38.3 µM for the half of the compounds with a filed dose; 0% is about no effect
# Pf growth 96h: Primary qHTS for delayed death inhibitors of the malarial parasite plastid, 96 hour incubation. 320,000 tested, 6.9% active. P. falciparum luciferase reporter growth, 96 h. AID 504834, 2011. Potency, µM (doses to about 28.7 µM), for the others: at the highest dose activity change, negative = inhibition, usual class: inhibitors; further: potency means the concentration at half of the fitted maximal effect; on the % scale 0 is the no-effect control and ±100 the full control effect
#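 Readout is luminescence from an integrated firefly luciferase in P. falciparum. Red cells, 2% hematocrit and 0.05% parasitemia final, were cultured with compound through two parasite generations (96 hours) at 37 C, 5% CO2.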
# HCV inhibitor: qHTS Assay for Inhibitors of Hepatitis C Virus (HCV); 340,000 tested, 3.4% active; Potency, µM (top dose mostly 41.8 µM), without a hit: at the highest dose activity change, negative = inhibition, actives largely listed as inhibitors; Huh7.5.1 HCVcc-Cre infection, luciferase reporter, 44 h; AID 651820, 2012; further: potency means the concentration at half of the fitted maximal effect; on the % scale 0 is the no-effect control and ±100 the full control effect
#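 Luciferase read-out (15 sec integration) after a 15 min room-temperature substrate step quantifies HCVcc-Cre infection. Cells, 1,000 per well, had compound added 4 h post-plating, then virus at ~0.5 moi, and were cultured 44 h.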
# An asterisk follows results filed as active; i = inactive; ? = inconclusive; nt = no result shown; + = active, no number; [ ] = dose if it differs, or a comment. Most compounds without a hit are left out; they make up all but 21% or so of the library. Unless noted, the call rests on the fitted dose curve; in most records, active means well fitted inhibition curve with a large enough effect; inconclusive means small, poorly fitted or top-dose-only effect, or another doubt; inactive means no such curve, though single readings can be large or run the other way.
SMILES,Shiga inhibitor,Pf growth 48h,HCMV inh,Cycloheximide cs,Pf growth 96h,HCV inhibitor
C/C(=N\NC(=O)c1nnn(-c2nonc2N)c1-c1ccccc1)c1ccccc1O,-16,-67%,-89*,1,?,6.3µM*
S=c1nccc(-c2cccs2)[nH]1,-5,494%,-39,2,19%,6%
Cc1ccc(NC(=O)c2cc3cccc([N+](=O)[O-])c3[nH]2)cc1,84*,12%,-32,46*,-65%,?
Cc1cc(C(=O)COC(=O)c2ccncc2)c(C)n1Cc1ccco1,116*,106%,-38,44*,-43%,1%
Cc1c(C(=O)N(Cc2ccc(N(C)C)cc2)CC2CCCO2)oc2ccccc12 (stereo not drawn),14,-21%,?,-1,4.1µM*,-7%
O=C(Nc1ccccc1)/C(=C\c1ccc(F)cc1)NC(=O)c1ccco1,-11,29%,-11,3,-19%,13%
CC(C)OC(=O)c1cn(-c2ccccc2)nc1-c1ccco1,-6,10µM*,13,1,-3%,?
Cc1ccc(C(=O)N/N=C2\CC3CC=CC23)c(C)c1 (stereo not drawn),133*,14%,-25,63*,2%,5%
COc1cc2c(C)nc3onc(-c4ccccc4)c3c2cc1OC,-8,25%,-25,2,nt,?
NNC(=O)c1ccc2nc(-c3ccc(Br)cc3)cn2c1,57,?,-16,30*,-65%,-8%
COC(=O)c1c(C)noc1-c1ccc(Cl)cc1,-3,3%,-64*,-3,17%,22%
CCCC(C)NC(=O)Cn1c(=O)c2c(ncn2CCC(C)C)n(Cc2ccccc2)c1=O (stereo not drawn),4,?,-11,-1,?,4%
Brc1ccc(C2=N[C@@H](Cc3ccccc3)CO2)cc1,+,nt,nt,57*,nt,nt
Cn1nccc1C(=O)N1CCC(Cc2ccccc2)CC1,1,68%,11,2,?,-1%
COc1ccc2[nH]c(C(=O)O)c(CCN3C(=O)c4cccc([N+](=O)[O-])c4C3=O)c2c1,-3,31%,0,0,11%,2%
Oc1ccccc1CNCc1ccccc1,8,?,9,3,?,23%
CN(C(=O)c1cccc(NC(=O)Cc2cccc(NC(=O)C3CCN(C(=O)c4ccccc4)CC3)c2)c1)C1CCCC1,nt,nt,6,nt,nt,12%[8.37 µM]
O=C(Nc1nc2c(F)cccc2s1)C1CC1,54*,56%,48,36*,59%,?
CC(/C=C/c1ccccc1F)=N\NC(=O)c1cccc(F)c1,65*,2%,1,46*,-23%,?
Cc1cc(NC(=O)CSc2nnc(Cc3ccccc3)n2C)no1,-5,-11%,15,-3,i,-3%
O=C(Cc1c(F)cccc1Cl)N/N=C/c1cccs1,-4,6%,-75*,14,?,5%[8.37 µM]
N#Cc1c(/N=C/c2ccco2)sc2c1CCCCC2,125,52%,-18,35*,27%,-18%
O=C(CCCn1c(SCC(=O)NCCc2ccccc2)nc2ccccc2c1=O)NCC1CCCO1 (stereo not drawn),-10,?,-27,-1,-25%,-7%
COc1cc(/C=C2\SC(=O)N(CCNC(=O)c3c(C)noc3C)C2=O)cc(OC)c1OC,nt,nt,25,nt,nt,-2%
